Calls of active or inactive are those of the source. Where a call stands in place of a potency, no number is given. The call rests on the fitted dose curve.
Biological target: Gonadotropin-releasing hormone receptor (Homo sapiens) (UniProt P30968)
Assay: Human gonadotropin-releasing hormone receptor (GnRHR) small molecule agonists, calcium flux assay in GnRHR-HEK293 cells (AID 1920063); further: nearly all actives have a fitted effect of over 35% in size
Details: calcium flux fluorescence, agonist mode; series mostly up to 57.6 µM
Procedure, shortened: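 HEK293 cells stably expressing human GnRHR were dye-loaded for 1 h at 37 C. Compound was added in agonist mode and fluorescence (Ex/Em 480/540) recorded kinetically for 3 min. Fifteen concentrations, triplicates.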
Potency means the concentration at half of the fitted maximal effect.

Chain of Gonadotropin-releasing hormone receptor (Homo sapiens) (P30968 whole entry, looked up): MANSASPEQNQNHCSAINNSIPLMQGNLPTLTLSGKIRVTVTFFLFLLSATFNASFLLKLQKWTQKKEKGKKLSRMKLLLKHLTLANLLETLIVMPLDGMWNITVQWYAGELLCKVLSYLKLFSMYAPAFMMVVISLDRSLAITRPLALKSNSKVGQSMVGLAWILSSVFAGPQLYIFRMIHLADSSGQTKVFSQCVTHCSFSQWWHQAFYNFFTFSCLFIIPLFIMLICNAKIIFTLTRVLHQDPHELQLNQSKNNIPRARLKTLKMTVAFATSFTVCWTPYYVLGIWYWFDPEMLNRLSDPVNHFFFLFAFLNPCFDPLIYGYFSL

SMILES	Potency
Oc1ccc2cc(SSc3ccc4cc(O)ccc4c3)ccc2c1	inactive
C=CCn1cc[n+](C)c1	inactive
NC(=O)C1CO1 (centres undefined)	inactive
OC1(c2ccc(Cl)cc2)CCNCC1	inactive
OC[C@H]1O[C@@H]2O[C@H]3[C@H](O)[C@@H](O)[C@@H](O[C@H]4[C@H](O)[C@@H](O)[C@@H](O[C@H]5[C@H](O)[C@@H](O)[C@@H](O[C@H]6[C@H](O)[C@@H](O)[C@@H](O[C@H]7[C@H](O)[C@@H](O)[C@@H](O[C@H]1[C@H](O)[C@H]2O)O[C@@H]7CO)O[C@@H]6CO)O[C@@H]5CO)O[C@@H]4CO)O[C@@H]3CO	inactive
O=C(O)c1cc(=O)c2ccccc2o1	inactive
CO[Si](C)(C)OC	inactive
CN(CCOc1ccc(CC2SC(=O)NC2=O)cc1)c1ccccn1 (centres undefined)	inactive
N=C(N)c1ccc2cc(OC(=O)c3ccc(N=C(N)N)cc3)ccc2c1	inactive
CC/C=C\C/C=C\C/C=C\CCCCCCCC(=O)O	inactive
O=[N+]([O-])c1ccc(F)cc1F	inactive
Nc1ncnc2c1ncn2[C@@H]1O[C@H](COP(=O)(O)O)[C@@H](O)[C@H]1O	inactive
Nc1ccc(Cl)c(N)c1	inactive
Cc1cccc(C)c1NC(=O)CN1CCCCCC1	inactive
CN(C)c1ccc(C(=N)c2ccc(N(C)C)cc2)cc1	29.7 µM (active)
CNC(=O)Nc1ccc(Cl)c(Cl)c1	inactive
C1CCCNCCC1	inactive
COc1cccc2c1C(=O)c1c(O)c3c(c(O)c1C2=O)C[C@@](O)(C(C)=O)C[C@@H]3O[C@H]1C[C@H](N)[C@H](O)[C@H](C)O1	34.9 µM (active)
CCC(=O)OC	inactive
OCCCC1CCCCC1	inactive

SMILES	Potency
CCOC(=O)c1ccccc1C	inactive
Cc1cccc(N(C)C)c1	inactive
CC(C)CCOCCC(C)C	inactive
C/C=C/CO	inactive
CCOC(=S)SSC(=S)OCC	inactive
O=C(O)c1ccccc1-n1cc(C(=O)O)c(=O)c2cc(Nc3c(F)cc(F)cc3Cl)c(Cl)cc21	inactive
C=C(C)C(=O)OCCC[Si](Cl)(Cl)Cl	inactive
CO[Si](CCCNCCNCCN)(OC)OC	inactive
O=Cc1ccc(Cl)c(Cl)c1	inactive
OC1CCCCCCCCCCC1	inactive
NC(=O)c1cccc([N+](=O)[O-])c1	inactive
COc1cccc(OC)c1C(=O)N[C@@H]1C(=O)N2[C@@H]1SC(C)(C)[C@@H]2C(=O)O	inactive
CCCCOC(=O)C(=O)OCCCC	inactive
CCn1cc(C(=O)O)c(=O)c2cc3c(cc21)OCO3	inactive
C[Si](C)O[Si](C)(C)O[Si](C)(C)O[Si](C)C	inactive
CCC(C)CO (centres undefined)	inactive
CN(C)CCOC(c1ccc(Cl)cc1)c1ccccn1 (centres undefined)	inactive
O=C(Cl)c1ccccc1[N+](=O)[O-]	inactive
OCCC(F)(F)C(F)(F)C(F)(F)C(F)(F)C(F)(F)C(F)(F)F	inactive

From PubChem BioAssay (Tox21)
